From PubChem
ERp5 inh: inhibitors of human ERp5. Q15084. ERp5 insulin aggregation, absorbance 650 nm, 90 min. inhibition, % at 9.99 µM. hit rate 0.05% among 350,000;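 active = mean replicate inhibition above about 25%, with every replicate also reaching it, limit read from the data, passing the limit was not always enough; inconclusive = only one of those two criteria met; inactive = neither criterion met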
Target sequence (Q15084 whole entry, looked up): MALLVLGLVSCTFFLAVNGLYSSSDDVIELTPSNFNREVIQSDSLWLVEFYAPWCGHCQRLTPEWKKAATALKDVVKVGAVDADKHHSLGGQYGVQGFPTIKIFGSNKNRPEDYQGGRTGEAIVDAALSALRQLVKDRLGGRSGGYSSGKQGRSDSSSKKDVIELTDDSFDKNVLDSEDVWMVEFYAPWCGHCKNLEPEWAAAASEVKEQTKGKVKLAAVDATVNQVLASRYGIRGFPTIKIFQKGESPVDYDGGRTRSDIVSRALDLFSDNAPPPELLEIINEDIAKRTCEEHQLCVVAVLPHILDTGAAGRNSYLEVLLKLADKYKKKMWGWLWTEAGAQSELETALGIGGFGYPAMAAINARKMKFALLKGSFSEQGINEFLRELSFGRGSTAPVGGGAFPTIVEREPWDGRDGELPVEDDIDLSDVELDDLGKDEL
HDAC3 inhib: blocks human histone deacetylase 3; O15379; recombinant HDAC3, fluorogenic peptide/trypsin coupled, fluorescence; inhibition, % at 8.3 µM; hit rate 0.15% among 320,000; AID 2718; in the data active = inhibition above about 26%, passing the limit was not always enough; inconclusive = no clear call, values can overlap the other calls
ERAP1 inh: blocks human ERAP1 aminopeptidase activity. hit rate 0.15% among 340,000. Q9NZ08. inhibition, % at 10.7 µM. recombinant ERAP1, Leu-AMC fluorescence, 60 min. AID 652197;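 active = mean replicate inhibition of at least 30%, or all replicates individually reaching that 30% level; inactive = mean below 30% and not every replicate reaching it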
PDI turbidity: blocks human protein disulfide isomerase activity. inhibition, % at 10 µM. AID 588391. P07237. PDI insulin aggregation turbidity, A650, 90 min. hit rate 0.052% among 350,000;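 active = mean inhibition across replicates of 30% or more, whatever share of single replicates reach that level; inconclusive = mean inhibition below 30% while every single replicate reaches 30%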
SIRT5 block: blocks human SIRT5 desuccinylation of peptide | Q9NXA8 | Purified SirT5, succinyl-peptide AMC, trypsin-coupled fluorescence | inhibition, % at 15 µM | hit rate 1.1% among 330,000 | AID 652115; in the data active = inhibition above about 15%; inconclusive = no clear call, values can overlap the other calls
Target sequence (Q9NXA8 whole entry, looked up): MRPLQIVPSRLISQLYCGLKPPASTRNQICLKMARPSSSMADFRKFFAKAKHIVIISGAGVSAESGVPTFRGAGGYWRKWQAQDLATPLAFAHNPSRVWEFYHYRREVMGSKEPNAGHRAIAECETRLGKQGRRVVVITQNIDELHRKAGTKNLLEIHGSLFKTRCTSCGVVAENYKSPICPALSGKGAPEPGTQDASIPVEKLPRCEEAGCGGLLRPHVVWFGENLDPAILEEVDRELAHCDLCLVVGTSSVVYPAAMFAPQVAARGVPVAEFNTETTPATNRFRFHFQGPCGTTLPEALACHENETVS
Of the large screens only hits and unclear results are named; the others gave an inactive call; ! = a repeat was not active. Shown is part of a subset that was picked to be rich in hits.

O=C(C[C@H]1C[C@@H]2c3cc(NC(=O)C4CCC4)ccc3O[C@@H]2[C@@H](CO)O1)NCc1ccc(-c2ccccc2)cc1	SIRT5 block 23 (no result: HDAC3 inhib, PDI turbidity)
O=C(C1CCCC1)N1CC2(C1)[C@H](c1ccccc1)[C@H](CO)N2Cc1nccs1	SIRT5 block 18 (no result: HDAC3 inhib, PDI turbidity)
C[C@H]1CN([C@@H](C)CO)C(=O)c2cccc(NC(=O)Nc3ccccc3)c2O[C@H]1CN(C)Cc1ccncc1	none (no result: HDAC3 inhib, PDI turbidity)
Cc1ccccc1-c1cnc2c(c1)C(=O)N([C@@H](C)CO)C[C@@H](C)[C@H](CN(C)Cc1ccncc1)O2	none (no result: HDAC3 inhib, PDI turbidity)
C[C@H]1CN([C@@H](C)CO)S(=O)(=O)c2ccc(-c3ccc(C#N)cc3)cc2O[C@@H]1CN(C)Cc1cccc(F)c1	SIRT5 block 16 (no result: HDAC3 inhib, PDI turbidity)
O=C(C[C@@H]1CC[C@@H]2[C@H](COC[C@H](O)CN2S(=O)(=O)c2ccccc2)O1)NCC1CCCCC1	none (no result: HDAC3 inhib, PDI turbidity)
COc1ccccc1-c1cn(CC[C@@H]2CC[C@H](NC(=O)C3CCOCC3)[C@H](CO)O2)nn1	none (no result: HDAC3 inhib, PDI turbidity)
CCOc1ccccc1NC(=O)C(OC(=O)c1ccc(NC(=O)CC#N)cc1)c1ccccc1 (stereo not drawn)	none
CS(=O)(=O)Nc1ccc2c(c1)[C@H]1C[C@H](CC(=O)NCC(F)(F)F)O[C@@H](CO)[C@H]1O2	none (no result: HDAC3 inhib, PDI turbidity)
COc1cc(/C=C(\C#N)C(=O)c2ccc(O)c(O)c2)cc(I)c1O	SIRT5 block 20
O=C(Nc1ccc2c(c1)OCCO2)C(c1ccnc2ccccc12)N1CCN(c2ccc(C(F)(F)F)cn2)CC1 (stereo not drawn)	none (no result: HDAC3 inhib, PDI turbidity)
COc1cc(O)c2c(c1)oc(=O)c1c3cc(O)c(O)cc3oc21	SIRT5 block 23 (no result: HDAC3 inhib, PDI turbidity)
C[C@H](CO)N1C[C@H](C)[C@@H](CN(C)Cc2ccncc2)Oc2ccc(NC(=O)CCN3CCOCC3)cc2CC1=O	none (no result: HDAC3 inhib, PDI turbidity)
CN(C)C(=O)c1cccc(-c2ccc([C@H]3[C@@H](CO)N(C(=O)C4CCCC4)[C@H]3C#N)cc2)c1	none (no result: HDAC3 inhib, PDI turbidity)
Cc1n[nH]c(=O)c2c(NC(=O)CSc3nnnn3-c3ccccc3)oc(C)c12	none
C[C@@H]1CCCCO[C@@H](CN(C)C(=O)Nc2ccc(F)cc2)[C@H](C)CN([C@@H](C)CO)C(=O)c2cc(NC(=O)Nc3ccc(C(F)(F)F)cc3)ccc2O1	none (no result: HDAC3 inhib, PDI turbidity)
C[C@H](CO)N1C[C@H](C)[C@@H](CN(C)S(=O)(=O)c2cccs2)Oc2ccc(NC(=O)CCC(F)(F)F)cc2C1=O	SIRT5 block 25!
CCOC(=O)C1=C(C)NC(SCc2cc(=O)[nH][nH]2)=C(C#N)C1c1cccs1 (stereo not drawn)	SIRT5 block 20
COc1ccc(CN(C)C[C@@H]2OCCCC[C@H](C)Oc3ccc(NC(=O)Nc4ccc(F)cc4)cc3C(=O)N([C@H](C)CO)C[C@@H]2C)cc1	none (no result: HDAC3 inhib, PDI turbidity)
COc1ccc(S(=O)(=O)N(C)C[C@H]2OCCCC[C@@H](C)Oc3ccc(NC(=O)Nc4ccc(C(F)(F)F)cc4)cc3C(=O)N([C@@H](C)CO)C[C@H]2C)cc1	none (no result: HDAC3 inhib, PDI turbidity)
COc1cccc(CN2CCCCN3[C@H](CO)[C@@H](c4ccc(C#Cc5cccnc5)cc4)[C@H]3C2)c1	none (no result: HDAC3 inhib, PDI turbidity)
CCN1CCN(C(=O)/C(C#N)=C/c2ccc(OC(F)F)cc2)CC1	SIRT5 block 18
CCC(=O)Nc1ccc2c(c1)C(=O)N(C)[C@@H]1CC[C@@H](CC(=O)NCC3CC3)O[C@@H]1CO2	ERp5 inh 48 (no result: HDAC3 inhib, PDI turbidity)
C/C=C/c1ccc([C@@H]2[C@@H](CN(C(=O)COC)C(C)C)N(C(C)=O)[C@H]2CO)cc1	SIRT5 block 17 (no result: HDAC3 inhib, ERAP1 inh, PDI turbidity)
CCS(=O)(=O)NCC[C@H]1CC[C@@H](NC(=O)C2CCCC2)[C@H](CO)O1	none (no result: HDAC3 inhib, PDI turbidity)
COc1ccccc1NC(=O)CNc1ccc(F)c(Cl)c1	SIRT5 block 31
CC(C)(C)c1ccc(C(=O)N2[C@H](COCc3ccccc3)C=CS2(=O)=O)cc1	SIRT5 block 20 (no result: HDAC3 inhib, PDI turbidity)
Cc1nc(N)sc1-c1csc(Nc2cccc(C(=O)O)c2)n1	SIRT5 block 27
CCCNC(=O)N1CC2(C1)[C@H](c1ccccc1)[C@H](CO)N2Cc1cccc(F)c1	SIRT5 block 24 (no result: HDAC3 inhib, PDI turbidity)
CCN1CCCCC(=N/O)/C(=N/O)CCCC1	SIRT5 block 18
C[C@H]1CN([C@@H](C)CO)C(=O)c2cc(NC(=O)Cc3ccccc3)ccc2O[C@@H]1CN(C)Cc1ccc(Oc2ccccc2)cc1	SIRT5 block 17 (no result: HDAC3 inhib, PDI turbidity)
NNC(=O)c1cc(-c2ccc(O)cc2)nc2ccc(Br)cc12	PDI turbidity 40 (no result: HDAC3 inhib)
COc1cccc(C(=O)Nc2ccc(C(F)(F)F)n(C)c2=O)c1	SIRT5 block 20
CCC(=O)N1CC2(C1)[C@@H](c1ccccc1)[C@@H](CO)N2C(=O)c1ccccc1	none (no result: HDAC3 inhib, PDI turbidity)
O=C(NCCOc1ccccc1)c1cc(C(=O)NCCOc2ccccc2)cc([N+](=O)[O-])c1	none (no result: ERp5 inh, ERAP1 inh, SIRT5 block)
CCC(=O)Nc1ccc2c(c1)C(=O)N(C)[C@H]1CC[C@@H](CC(=O)NCC3CC3)O[C@@H]1CO2	ERp5 inh 78 (no result: HDAC3 inhib, PDI turbidity)
CCCNC(=O)N[C@H]1CC[C@@H](CCn2cc(C3CCCCC3)nn2)O[C@@H]1CO	none (no result: HDAC3 inhib, PDI turbidity)
CC[C@@]12C(=O)N(c3ccc(C)cc3)C(=O)N1[C@H](c1ccc(OC)cc1)[C@@H]1C(=O)N(C(C)(C)C)C(=O)[C@@H]12	SIRT5 block 20
Cc1ccccc1S(=O)(=O)N1[C@@H](C#N)[C@@H](c2ccc(-c3ccc(F)cc3)cc2)[C@@H]1CO	none (no result: HDAC3 inhib, PDI turbidity)
O=C(C[C@@H]1CC[C@@H](NC(=O)c2cccc(F)c2)[C@@H](CO)O1)Nc1nccs1	none (no result: HDAC3 inhib, PDI turbidity)
O=C(NC1CCCCC1)C1c2ccccc2OCC(=O)N1Cc1ccco1 (stereo not drawn)	SIRT5 block 16 (no result: HDAC3 inhib, ERAP1 inh, PDI turbidity)
O=C(NCC[C@@H]1CC[C@H](NC(=O)C2CCCC2)[C@H](CO)O1)c1cc(Cl)cc(Cl)c1	none (no result: HDAC3 inhib, PDI turbidity)
CCN(CC)C(=O)C1CCCN(Cc2ccc3ccccc3c2)C1 (stereo not drawn)	SIRT5 block 46
C=CCn1c(O)c(/C=C2\C=NN=C2c2ccccc2)sc1=S	SIRT5 block 18 (no result: ERAP1 inh)
C[C@H]1CCCCO[C@@H](CN(C)CC2CCCCC2)[C@@H](C)CN([C@@H](C)CO)C(=O)c2cc(NC(=O)Nc3ccccc3)ccc2O1	none (no result: HDAC3 inhib, PDI turbidity)
C[C@@H]1CN([C@H](C)CO)C(=O)c2cc(NC(=O)CCC(F)(F)F)ccc2O[C@H]1CN(C)Cc1ccc(Oc2ccccc2)cc1	SIRT5 block 27 (no result: HDAC3 inhib, PDI turbidity)
CC1=C(C(=O)OC2CCCCCC2)C(c2ccc(C)o2)C2=C(CCCC2=O)N1 (stereo not drawn)	none
CCc1nc(SCC(=O)c2ccc3c(c2)OCCO3)c2ccccc2n1	HDAC3 inhib 34 (no result: ERp5 inh, ERAP1 inh, SIRT5 block)
COc1cccc(-c2ccc3n(c2=O)C[C@H]2[C@H](CO)[C@@H](C(=O)NCC4CC4)N(C(C)=O)[C@@H]32)c1	none (no result: HDAC3 inhib, PDI turbidity)
COCCn1c(=S)[nH]c2sc3c(c2c1=O)CCC(C)C3 (stereo not drawn)	none
COc1ccc(CC(=O)Nc2nc(-c3ccc(F)c(F)c3)cs2)cc1	none
CCOc1cc(/C=C2\N=C(C)OC2=O)cc(Cl)c1OCC(=O)OC	HDAC3 inhib 48
Cc1cccnc1CN1CCN(C(=O)c2cc(COc3ccc4ncccc4c3)on2)CC1	none
